Compound activity (PubChem)
RORg inh: inhibitors of mouse ROR gamma transcriptional activity | Potency, µM (doses to about 53.6 µM), for inactives: top-dose activity change, negative = inhibition, most hits filed as inhibitors | 310,000 tested, 5.4% active | Drosophila S2 Gal4-RORgamma UAS-luciferase reporter, 20 h | AID 2551; further: potency means the concentration at half of the fitted maximal effect; on the % scale 0 is the no-effect control and ±100 the full control effect; nearly all actives have a fitted effect of over 60% in size
Target sequence (P51450 whole entry, looked up, the tested form may be a part): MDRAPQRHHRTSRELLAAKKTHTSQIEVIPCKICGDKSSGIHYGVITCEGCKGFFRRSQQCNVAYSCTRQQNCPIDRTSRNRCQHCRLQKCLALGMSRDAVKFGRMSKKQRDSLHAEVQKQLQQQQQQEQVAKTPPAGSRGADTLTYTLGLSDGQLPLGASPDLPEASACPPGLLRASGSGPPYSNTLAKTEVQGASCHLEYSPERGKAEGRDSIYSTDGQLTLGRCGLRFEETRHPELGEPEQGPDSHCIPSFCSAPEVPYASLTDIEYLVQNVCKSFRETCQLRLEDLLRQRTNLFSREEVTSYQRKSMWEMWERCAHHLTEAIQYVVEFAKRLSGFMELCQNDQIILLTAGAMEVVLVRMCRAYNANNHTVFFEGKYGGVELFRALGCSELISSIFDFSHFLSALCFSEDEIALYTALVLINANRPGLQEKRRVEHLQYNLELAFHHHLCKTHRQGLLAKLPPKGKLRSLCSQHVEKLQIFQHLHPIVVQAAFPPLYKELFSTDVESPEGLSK
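A Gal4/UAS one-hybrid system in insect cells: metallothionein-promoter Gal4–ROR gamma fusion plus Photinus luciferase reporter. Copper sulfate 700 uM final, 20 hr ambient incubation, luminescent detection after 10 min with reagent.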
ERG Ets-DNA blk: blocks human ERG Ets domain binding to DNA; 370,000 tested, 0.028% active; fluorescence polarization, His-ERG Ets domain / labelled DNA; P11308; Potency, µM (highest dose often 76.9 µM), for the others: at the top dose FP activity, negative = inhibition, usual class: inhibitors; active means well fitted inhibition curve with a large enough effect in the polarisation, with a control signal flat; inconclusive means small, poorly fitted or top-dose-only effect, or effect the other way, or a change in a side signal; inactive means no such curve, though single readings can be large or run the other way; the % refers to the polarisation;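 further: polarization taken with two DNA probes labelled with fluorescein and Texas red; potency means the concentration at half of the fitted maximal effect; % of control where 0% means no effect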
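His-tagged ERG Ets domain (1 uM in the protein solution; 300mM KCl, 50mM Tris-HCl, 1mM EDTA, 1mM DTT, pH 7.5) received compound, then a probe mix of 5 nM fluorescein-DNA and 100nM Texas-615-DNA. Fluorescence polarization was read for both dyes.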
a7 integrin act: integrin-mediated muscular dystrophy alleviation activation. Potency, µM (top dose mostly 38.3 µM), for inactives: top-dose activation, usual class: activators. alpha7betagal myoblasts, beta-gal FDG fluorescence, 48 h. 350,000 tested, 0.064% active;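 further: potency means the concentration at half of the fitted maximal effect; 100% = response of the positive control SU9516; nearly all actives have a fitted effect of over 60% in size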
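alpha7betagal+/- myoblasts (passage 13, 250/well) treated 48 h at 37C with compounds at 1:260 dilution of DMSO stock. Lysed, then beta-galactosidase activity read as FDG fluorescence (ex 480/em 540) after 30 min, with pre-read for autofluorescence.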
Giardia killer: kills Giardia lamblia; Giardia lamblia trophozoite viability; 340,000 tested, 0.15% active; activity change, % at 7.66 µM, hits read low; in the data active means activity change below about -80%; inconclusive means between about -30% and that limit;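 further: parasites exposed to compound for two days anaerobically before the ATP read; on the % scale 0 is the no-effect control and ±100 the full control effect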
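Media and compound were dispensed first, then trophozoites at 100 cells/well; plates sat 48 hrs at 37 deg C without oxygen before ATP luminescence reagent was added and read after 15-30 min at room temperature.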
VP16 counter: counter-screen for ROR gamma inhibitors: Gal4-VP16 reporter; Drosophila S2 Gal4-VP16 UAS-luciferase, luminescence, 20 h; Potency, µM (highest dose often 53.6 µM), without a hit: at the top dose activity, negative = inhibition, actives largely listed as inhibitors; 310,000 tested, 3.5% active;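 further: Gal4-VP16 expression switched on by copper sulfate through the metallothionein promoter; potency means the concentration at half of the fitted maximal effect; on the % scale 0 is the no-effect control and ±100 the full control effect; nearly all actives have a fitted effect of over 50% in size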
* marks the source's active call; other numbers are inactive results; ? = inconclusive; nt = not tested or not shown. Only a selection was taken, and hits are over-represented in it overall. Unless noted, the call rests on the fitted dose curve; in most records, active means well fitted curve in the direction sought with a large enough effect; inconclusive means small, poorly fitted or top-dose-only effect, or another doubt; inactive means no such curve, though single readings can be large; an effect the other way counts as inactive or inconclusive.

SMILES	RORg inh	ERG Ets-DNA blk	a7 integrin act	Giardia killer	VP16 counter
Cc1ccc(S(=O)(=O)NCc2ccncc2)cc1C	11µM*	-7%	-38%	13	4µM*
COc1cc(O)c(C(=O)c2ccccc2)cc1O	13µM*	nt	nt	nt	?
CCOc1ccc(C(=O)NC(=S)Nc2cccnc2)cc1	-16%	-2%	29%	7	0%
CCc1nn2c(=O)cc(COC(=O)c3ccc(NC(=O)CCc4ccccc4)cc3)nc2s1	nt	-7%	nt	nt	nt
O=C(CCC(=O)N(CC(=O)NC1CCCC1)c1ccccc1F)Nc1nccs1	13µM*	4%	-13%	7	5%
CN(C)/C=N/c1nccc(-c2cccs2)n1	-11%	9%	8.9µM*	9	-17%
CC(C)(C)c1ccc(NC(=S)NCCc2ccccn2)cc1	0.5µM*	-3%	-10%	5	?
COc1ccc(NS(=O)(=O)c2cccc(C(=O)N/N=C/c3cn(-c4ccccc4)nc3-c3ccc(OC)cc3)c2)cc1	-16%	-3%	5%	0	-14%
O=C(Nc1ccccc1Br)c1ccc(N2CCCC2=O)cc1	nt	-9%	11%	-27	nt
COc1cc(/C=N/NC(=O)c2ccc3c(c2)OCO3)ccc1O	8.9µM*	8%	11%	4	7.1µM*
CCOc1ccc(NC(=O)CCCc2nc(-c3cccc(OC)c3)no2)cc1	nt	-2%	nt	nt	nt
COc1ccc(NC(=O)c2cc(N3C(=O)C4C5CCC(C5)C4C3=O)ccc2Cl)c(OC)c1 (centres undefined)	4%	-1%	11%	-5	-3%
Cn1c(Cl)nc2ccccc21	-14%	-5%	16%	-14	2%
COc1cc(/C=N/NC(=O)Cc2cccs2)c([N+](=O)[O-])cc1OC	10%	-4%	-14%	6	-4%
COc1cccc2c1C(=O)C=C(C)C2=O	11µM*	2%	-330%	-3	7.1µM*
O=C(CCN1C(=O)/C(=C/c2ccco2)SC1=S)Nc1ccc(C(=O)O)c(O)c1	9%	96%	-12%	11	5%
CCCCCC(O)(c1ccc(OCC)cc1)C(CN1CCOCC1)c1ccccc1 (centres undefined)	36%	5%	-56%	-8	-20%
CCCC(=O)Nc1cc(-c2nnc3c4ccccc4c(C)nn23)ccc1C	nt	-4%	nt	nt	nt
COc1cccc(CCNC(=O)c2cnc3sc(N4CCCC4)nn3c2=O)c1	nt	-4%	nt	nt	nt
COc1cccc(NC(=O)/C(C#N)=C\c2cn(Cc3ccc(Cl)cc3)c3ccccc23)c1	nt	45%	nt	nt	nt
CCOC(=O)c1c(N2C(=O)C3C4C=CC(O4)C3C2=O)sc2c1CCCC2 (centres undefined)	?	0%	-34%	-2	18µM*
Cn1c(=S)oc2ccccc21	-2%	1%	-13%	6	-10%
CCCCCCCCCCCCC/C=C/C(O)C(COP(=O)(O)OCCN)NC(=O)CCCCCCCCCCCCCCCCC (centres undefined)	-13%	nt	nt	nt	-3%
C=CCNc1nc2c(c(=O)n(C)c(=O)n2C)n1Cc1ccc(F)cc1	?	13%	-15%	-2	7.1µM*
O=C(N/N=C/c1c[nH]c2ccccc12)c1cc(Br)ccc1O	5.6µM*	8%	25%	9	7.9µM*
COc1cccc(NC(=S)NCc2ccc3c(c2)cc(C)n3C)c1	4.5µM*	?	14%	16	?
CC(NC(=O)CN(C)Cc1cccs1)c1ccccc1 (centres undefined)	32%	-6%	11%	3	0%
